Screening results as filed in PubChem BioAssay.
GALR2 blocker = GALR2 antagonists in receptor-expressing cells, primary screen. 0.39% of 140,000 active. Galanin receptor type 2 (Homo sapiens), O43603. AID 828, 2007. antagonist mode. inhibition, % at 4 µM; in the data active means inhibition above about 27%;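 further: cells stimulated with galanin 1-16 at roughly its EC80; 0% = agonist challenge control and 100% = basal control without agonist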
GALR2 agonist = GALR2 receptor agonists, primary screen, cell-based; Galanin receptor type 2 (Homo sapiens), O43603; GALR2-expressing cells, agonist activation read-out; activation, % (concentration not given with the values); 0.48% of 140,000 active; AID 803, 2007; in the data active means activation above about 5%, passing the limit was not always enough;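 further: 0% = vehicle buffer wells and 100% = reference agonist at full effect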
PostGolgi ctrl = growth inhibition of yeast control strain, primary screen, counter-screen for post-Golgi transport modulator project. efflux-deficient yeast background strain, growth absorbance A615, 16 h. 5% of 98,000 active. inhibition, % at 10 µM
PostGolgi yeast = phenotypic screen on post-Golgi transport, primary screen; post-Golgi transport phenotypic cell assay; inhibition, % at 10 µM; 0.9% of 98,000 active; AID 739, 2007;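 further: yeast cells grown in 1536-well plates; yeast grown about 18 h at 30C before absorbance read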
S1P2 blocker = human S1P2 receptor antagonists, primary screen, cell-based | cell-based S1P2 antagonist assay, inhibition at 5 uM | inhibition, % at 5 µM | 0.21% of 97,000 active; in the data active means inhibition above about 45%;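 further: CRE beta-lactamase reporter cells expressing human S1P2 stimulated with S1P; 0% = agonist at EC80 alone and 100% = agonist plus reference antagonist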
Target sequence (O95136 whole entry, looked up): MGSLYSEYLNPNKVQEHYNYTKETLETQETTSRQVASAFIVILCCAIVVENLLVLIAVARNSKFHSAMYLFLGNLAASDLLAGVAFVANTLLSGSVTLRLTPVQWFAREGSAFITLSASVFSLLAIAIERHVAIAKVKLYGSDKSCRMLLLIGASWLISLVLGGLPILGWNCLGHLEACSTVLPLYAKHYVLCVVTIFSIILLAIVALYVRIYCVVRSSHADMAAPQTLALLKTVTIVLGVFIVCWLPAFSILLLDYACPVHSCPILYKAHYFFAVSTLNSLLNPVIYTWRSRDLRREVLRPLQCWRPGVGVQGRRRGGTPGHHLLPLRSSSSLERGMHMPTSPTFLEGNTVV
S1P2 ag = S1P2 receptor agonists, primary screen, cell-based; 0.46% of 97,000 active; S1P2-expressing cell line, agonist reporter read-out; activation, % at 4.5 µM; AID 729, 2007; Sphingosine 1-phosphate receptor 2 (Homo sapiens), O95136; in the data active means activation above about 16%;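 further: 0% = vehicle low control and 100% = maximal reference agonist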
* marks the source's active call; other numbers are inactive results; . = not tested or not shown. The entries come from a sample that favours hits as a whole. Unless noted, no stated cut-off is given here; in the data, active means inhibition above about 30%; inactive means the rest.

SMILES	GALR2 blocker	GALR2 agonist	PostGolgi ctrl	PostGolgi yeast	S1P2 blocker	S1P2 ag
O=C(Nc1ccccc1)/C(=C/c1ccccc1)c1ccccc1	-2.2	-0.1	40.3*	-6.4	-10.1	-1.5
C=CCOc1c(Cl)cc(C2NC(=O)NC(C)=C2C(=O)OC)cc1Cl (configuration not stated)	1.4	-0.9	50.7*	6.6	-11.8	-3.2
COc1ccccc1-c1nc(C#N)c(NCc2ccc(F)cc2)o1	-3.7	-0.9	40.8*	0.3	-11.3	-1.8
CC(C(=O)O)n1c(C(F)(F)F)nc2ccccc21 (configuration not stated)	-17.4	0.1	6.4	4.7	1.0	-5.2
Cc1ccc(C2Nc3ccccc3C(=O)N2Cc2ccco2)cc1 (configuration not stated)	-6.2	-0.7	1.0	6.3	16.4	-2.0
CCN(Cc1ccccc1)C(=O)CCc1nc(-c2ccc(C)cc2)no1	1.4	-1.6	42.2*	-3.9	-13.0	-0.5
CCOc1ncccc1C(=O)OCC(=O)Nc1cc(S(=O)(=O)N2CCOCC2)ccc1C	1.8	0.2	.	.	.	.
COc1cccc(NC(=O)c2ccc(CN3CCN(c4ccccc4)CC3)cc2)c1	-10.9	-1.1	-3.7	37.4*	14.2	-2.4
CCCN(CCC)C(=O)CCSCCC(=O)N(CCC)CCC	4.1	0.1	.	.	.	.
CC1CCc2c(sc3nc(CN4CCN(S(=O)(=O)c5ccccc5[N+](=O)[O-])CC4)[nH]c(=O)c23)C1 (configuration not stated)	-29.2	-1.0	.	.	.	.
CN1C(=O)/C(=C2\SC(N3CCCCCC3)=NC2=O)c2ccccc21	5.9	-0.5	42.2*	5.8	-20.4	-4.0
O=C(CSc1ccc(-c2ccc(Cl)cc2)nn1)Nc1ccc2c(c1)OCCO2	8.4	-0.9	.	.	.	.
CCOc1cnc(-c2ccc(Cl)cc2)o1	0.2	-3.3	-11.3	-5.3	-3.2	-7.0
Cc1nn(C(C)(C)C)c(OC(=O)c2ccc3c(c2)OCO3)c1S(=O)(=O)c1ccccc1	-8.0	-2.4	36.5*	3.5	9.0	-10.0
CCc1cc2c(SCC(=O)c3ccc(Cl)s3)ncnc2s1	-4.1	-1.6	35.9*	-4.1	-2.9	-2.7
O=C(Nc1cccc(-c2nnc(-c3ccccc3)o2)c1)c1ccc(Br)o1	6.6	-0.9	37.6*	-6.0	-25.6	-7.1
Cc1ccc(N2CCN(CC(O)COC3CCCCC3)CC2)cc1 (configuration not stated)	4.3	-2.0	19.1	10.0	6.1	-4.2
COc1ccc(-c2cnnn2-c2ccc(NC(=O)c3ccc(S(=O)(=O)N4CCCCC4)cc3)cc2)cc1OC	3.5	3.5	.	.	.	.
CCn1c(SCC(N)=O)nc2c(c1=O)C1(CCCC1)Cc1ccccc1-2	-11.1	-3.0	50.4*	-10.0	-17.2	-0.8
CC(C)n1c(SCC(=O)N2c3ccccc3CCc3ccccc32)nc2c1c(=O)n(C)c(=O)n2C	-0.1	-1.2	.	.	-19.2	-6.2
Fc1ccc(COc2ccc(/C=N/n3cnnc3)cc2)cc1	5.0	-2.0	34.9*	10.3	13.8	-11.1
O=C(Nc1ccc2c(c1)OCCO2)c1ccc(Cl)c([N+](=O)[O-])c1	4.3	-0.3	.	.	.	.
Cc1ccc(C)c(/C(O)=C2\C(=O)C(=O)N(CCCn3ccnc3)C2c2cccnc2)c1 (configuration not stated)	-6.1	1.7	.	.	-10.6	-5.4
COc1ccc(C(=O)Nc2nc(C)c(C(=O)N(C)C)s2)cc1OC	-4.5	0.0	33.6*	9.3	-0.3	-3.0
COC(=O)c1ccc(/C=N/OCC(=O)NC2CCCC(C)C2C)cc1 (configuration not stated)	2.9	-1.5	40.4*	11.1	8.3	-6.3
SMILES	GALR2 blocker	GALR2 agonist	PostGolgi ctrl	PostGolgi yeast	S1P2 blocker	S1P2 ag
CC(C)CC(=O)O/N=C1\C(=O)N(Cc2ccc(Cl)cc2)c2ccc([N+](=O)[O-])cc21	0.4	-4.3	32.9*	8.3	-3.2	-12.1
CC(C)CCn1c(SCCc2ccccc2)nc2c1c(=O)[nH]c(=O)n2C	2.5	1.0	35.1*	-7.3	-7.9	-0.7
Cc1n[nH]c(C)c1N1C(=O)c2cccc3cc(Br)cc(c23)C1=O	-4.5	-0.5	-1.1	7.7	-10.1	-5.0
CCOc1ccc(NC(=O)CC(c2ccccc2)c2ccc(F)cc2)cc1 (configuration not stated)	-9.4	-0.8	.	.	.	.
CC1=CC2=NC(=O)/C(=C\c3cc(C)n(-c4ccccc4F)c3C)C(=N)N2O1	6.6	5.4*	.	.	.	.
CCN(CC)c1ccc(C=C(c2nnnn2-c2ccc(C)cc2)c2nnnn2-c2ccc(C)cc2)cc1	8.4	-0.2	.	.	.	.
CCCC(c1nnnn1C1CCCC1)N1CCN(c2ccccc2F)CC1 (configuration not stated)	-7.9	-0.6	66.6*	19.5	-1.2	-3.4
CN(C)c1ccnc2sc(C(N)=O)c(N)c12	-9.3	0.0	6.0	-8.7	25.4	-8.4
CCOC(=O)N1CCC(Nc2c(NCCCN(CC)CC)c(=O)c2=O)CC1	-1.9	-0.5	1.9	-7.7	0.0	-1.6
CC1CCc2c(sc(NC(=O)c3ccc(Cn4cc([N+](=O)[O-])cn4)o3)c2C#N)C1 (configuration not stated)	-16.2	-1.4	37.8*	-6.2	6.6	-4.8
CCCOc1cc(N(CC)CC)ccc1/C=C(/C#N)c1nc2ccc(C)cc2[nH]1	25.1	-2.9	17.5	-3.3	0.8	-0.2
Cc1occc1C(=O)Nc1ccc2ccccc2c1	15.8	-1.9	52.1*	-3.1	14.2	-5.5
Cc1ccc(-n2ncc(C#N)c2/N=C/N(C)C)cc1	-19.1	0.3	33.3*	-4.3	-25.0	-2.3
CCOC(=O)c1c(-c2ccc(OC)cc2)csc1NC(=O)CNCc1ccco1	-5.3	-0.1	84.6*	1.4	0.0	-4.3
CN(C)CCCNC(=O)c1ccc(-c2nc(-c3ccc(Cl)cc3)cs2)cc1	13.4	-1.3	38.5*	-0.8	40.6	-1.6
CCc1ccccc1N(CC)C(=O)CCc1nc(-c2ccc(C)cc2)no1	-3.8	-0.8	23.2	-6.8	-1.2	-0.2
NS(=O)(=O)c1ccc(N2N=C(c3ccccc3)CC2c2cccc(F)c2)cc1 (configuration not stated)	-10.8	5.9*	.	.	.	.
CCNc1nc(N)c(C(=O)c2ccc(Cl)s2)s1	3.8	-3.8	46.2*	5.0	19.7	-8.2
Fc1ccc(C2=Nn3c(Cc4ccccc4F)nnc3SC2)cc1	-0.2	-3.5	0.8	-6.1	-13.7	-5.3
CCOC(=O)C1=C(Cc2ccc(C)cc2)C(=O)c2ccccc2C1=O	15.5	-2.7	2.8	-6.8	9.1	-1.4
O=C1CCCc2c1cc(C(=O)Nc1ccc(Cl)cn1)c(=O)n2-c1ccccc1	-9.1	0.9	9.6	-1.0	-1.5	0.7
CCCNC(=S)N1CCC(C(=O)c2ccc(OC)cc2)CC1	2.2	-0.3	.	.	.	.
CC(C)OCCCNC(=O)c1cccs1	-8.2	0.5	32.3*	0.3	-15.1	-7.9
COc1ccc(-c2cc(C(=O)N/N=C/c3ccc(OC)c(COCC(F)(F)C(F)F)c3)c3ccccc3n2)c(OC)c1	-3.9	-1.6	0.3	-7.4	-1.4	-4.8
